Assay results: the supplement of paper PMC11417369
In all, about 25,000 sequences were measured (“ln(normalized median fluorescence intensity)”: median about 9.7, highest 2% from about 11 on). This excerpt belongs to a sample that is enriched for the highest values.

What follows are sequences tested on PfAP2-HC AP2 domain (GST-tagged) (assay: gcPBM binding intensity (ln(normalized median fluorescence intensity)); higher = stronger DNA binding).
In short: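 GST-tagged P. falciparum DNA-binding domains, expressed in E. coli (about 25 μg on average), were applied for 1 h to an Agilent 4 × 180k array of primer-extended double-stranded 36-bp intergenic genomic probes plus negative controls. The binding buffer was 1× PBS with 1% milk, 0.2 mg/ml BSA, 0.5% salmon testes DNA and 0.03% Triton X-100. Bound protein was detected with Alexa488 anti-GST antibody and scanned at 488 nm. Binding intensity is the highest Masliner-normalised natural-log median intensity across replicate spots of either probe orientation.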

Row | Sequence | gcPBM binding intensity (ln)
1 | TGTGCCCAAAATTATGCACACACCTAAAATTAATTT [CACACA_site2914] | 9.85
2 | CATATAATATTTGAAACTATATATAAATATAAGGTA [TGCATGCA_negctrl_site19] | 9.52
3 | AATAGTCGGGTGCATACACACCTTAAATATAATATA [CACACA_site8271] | 9.57
4 | AAAAAAAAAAAAAAAACACACATACACCCAGACACA [CACACA_site5807] | 11.3
5 | TATATTTGTACATGATATTTTTTTTTTCTTTTAAAA [CACACA_negctrl_site754] | 9.43
6 | TTCTTTTCTTCTACATGTACAAATATTATATATATA [XGTACX_site2996] | 9.97
7 | AAAGAACAAATAAAACATAAAATAATATATATAGAT [CACACA_negctrl_site1764] | 10.1
8 | AACACCCATGGACACACACACATATATATATATATA [CACACA_site5809] | 10.4
9 | AAAAAGGAGAAACACACACACACACCCATATATATA [CACACA_site905] | 10.7
10 | CGGTATTTTTTAATTTGTACGCATATACAATAATTA [XGTACX_site8603] | 9.54
11 | TATATATATATATGTAGTACTCAATATTGTAGATTA [XGTACX_site3856] | 9.64
12 | TATTTCATAATAAATTGTACGCGTAGAAAACCATGA [XGTACX_site7506] | 9.99
13 | AAAAAGAAAATATATACACACCAAAAAAAAAAAAAA [CACACA_site5698] | 9.75
14 | AAGGTGGAAACAATTACACACACACTAATAAAAAAA [CACACA_site9051] | 10.8
15 | TTATATGTATATATAGTGCAGAACAAAAGATTATAT [GTGCAC_site9599] | 9.7
16 | TTCTATATATAATATTGTACTTAATTATTTTATTTT [XGTACX_site2701] | 9.83
17 | TAGAAGCATGGACACACACACATACATACCCATACA [CACACA_site4916] | 11.2
18 | AGTCAATTTTGTGTGTCAACATTTATATAAAGAATG [TGCATGCA_negctrl_site400] | 9.71
19 | CCCTTTTTTTTTTAATGTACATATAATTATATATTT [XGTACX_site8568] | 9.88
20 | AAAATTCATAAATACACACACGCACATATATATATA [CACACA_site4227] | 10.2
21 | GATAAATTAAGACACACACACATATATTTATTTATA [CACACA_site7789] | 11.2
22 | TATACACCCAGACACACACACACACCCAAAAAAAAA [CACACA_site497] | 10.9

Row | Sequence | gcPBM binding intensity (ln)
23 | TTAACAAATAAACACACACACACACCCAAAAAAAAA [CACACA_site8068] | 11.1
24 | CATATAAAAAGACACACACACACATATATATATATA [CACACA_site940] | 10.8
25 | ACATATATATATATATATATATATATATATAGATAG [CACACA_negctrl_site783] | 9.92
26 | AAAATACATAGACACACACACACACGGATATAAATA [CACACA_site7643] | 11.2
27 | AAATAAATAAAAAACACACACAAATAAATAAATATA [CACACA_site2249] | 10.7
28 | CCCCTCGAAATAATTTGTACGAATATATTGTCTGTA [XGTACX_site8308] | 9.68
29 | CACAGACACGGACACACACACACACCCATATATATA [CACACA_site4354] | 11.3
30 | CACAGACACGGACACACACACACACCGATATATATA [CACACA_site4353] | 11.2
31 | ATAAATATTGGGTGCACACACATAATATATATATAT [CACACA_site2272] | 10.2
32 | AATACAATTTATAACACACACACAAGAATACCTATA [CACACA_site6705] | 11.1
33 | TTATTTATTTATTATAGTTCACTTGAAAATACAAGA [CACACA_negctrl_site1480] | 9.38
34 | TTCATATATTTTAAAGCATGCATTCATCTTATAGTT [TGCATGCA_site800] | 9.71
35 | TATAGATGTATGTACATACACACATATATAAATAAA [CACACA_site1789] | 10
36 | TAAAACAGAATGAGGAGTACAAAAAGAAGAAAAGGG [XGTACX_site1246] | 9.83
37 | AGAGCATAATAAAACACACACATACATACCTATATA [CACACA_site6566] | 10.9
38 | TTATTTTATTTTAAAAAAAACAATATAAATTCAAAG [GTGCAC_negctrl_site57] | 9.09
39 | AACAAATACAGACACACACACACACCCAAAAAAAAA [CACACA_site515] | 10.9
40 | CATACATAGATATATACACACATACCTATAAATACA [CACACA_site6513] | 10.2
41 | AAAAACCATGGGCACACACACATAATATATAATATA [CACACA_site1425] | 10.4
42 | TATTTTTTTCTTACTACACACATATATATGCTTTCC [CACACA_site4058] | 10
43 | CTCCATATTAGACACACACACAAATGAAAAAAATAT [CACACA_site7420] | 10.2
44 | AAGGTAAACGGACACACACACATACAAAAAAAAAAA [CACACA_site5961] | 11.3
